Reference: PubChem BioAssay

assay: chitosan synthesis blockers in C. neoformans – flow cytometry, Cibacron Brilliant Red staining (AID 1347148); conditions: Cryptococcus neoformans chitosan, active compounds read low; at 10 µM unless noted; call rule not given here;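 further: compound exposure lasted three days at 37 degrees C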

Fold fluorescence, inactive:
C=C(C)[C@H]1CC[C@@]2(C(=O)O)CC[C@@]3(C)[C@@H](CC[C@H]4[C@]5(C)CC[C@@H](O)C(C)(C)[C@H]5CC[C@@]43C)[C@H]12 3.34 [at 109.5 µM]
CC(C)[C@@H](O)CC[C@H](C)[C@@H]1CC[C@@H]2[C@H]3CC=C4C[C@H](O)CC[C@@]4(C)[C@@H]3CC[C@]21C 4.41 [at 124.2 µM]
O=C(O)CNC(=O)[C@H](CS)Cc1ccccc1 3.85 [at 197.4 µM]
CCCCCCCCCCCCCCCCOC[C@@H](COP(=O)([O-])OCC[N+](C)(C)C)OC 4.86
CCCCC[C@@H](O)CC[C@H]1[C@H](CCCCCCC(=O)O)C(=O)C[C@@H]1O 5.11
CC(=O)O[C@@H]1C(=O)[C@]2(C)C([C@@H](OC(=O)c3ccccc3)[C@@]3(O)C[C@@H](OC(=O)[C@@H](O)[C@H](NC(=O)c4ccccc4)c4ccccc4)C(C)=C1C3(C)C)[C@@]1(OC(C)=O)CO[C@H]1C[C@H]2O (stereo not given in full) 4.34 [at 58.6 µM]
OC[C@@H]1NC[C@@H](O)[C@H](O)[C@H]1O 7.48 [at 306.4 µM]
CCCCC[C@@H](O)/C=C/[C@H]1[C@H](CCCCCCC(=O)O)[C@H](O)C[C@@H]1O 3.58
CC(C)COC[C@H](CN(Cc1ccccc1)c1ccccc1)N1CCCC1 8.48 [at 136.4 µM]
CN=C(NC#N)Nc1ccc(C2=NNC(=O)C[C@@H]2C)cc1 7.2 [at 175.9 µM]
CCCCC[C@@H](O)/C=C/[C@H]1[C@H](CC(=O)CCCCC(=O)O)[C@H](O)C[C@@H]1O 4.59
CCCCC[C@@H](O)/C=C/[C@H]1[C@@H](C/C=C\CCCC(=O)O)[C@H](O)C[C@@H]1O 4.83
CNC(=O)[C@@H]1O[C@H](n2cnc3c(NCc4cccc(I)c4)ncnc32)C(O)[C@@H]1O (stereo not given in full) 4.36 [at 98 µM]
CCCCC/C=C\C[C@H](O)/C=C/C=C/C=C\[C@H](O)CCCC(=O)O 3.97 [at 1 µM]
C=C1/C(=C\C=C2/CCC[C@]3(C)[C@@H]2CC[C@H]3[C@@H](C)CCCC(C)(C)O)C[C@H](O)C[C@H]1O 7.1
COC(C)(C)CCC[C@H](C)C/C=C/C(C)=C/C(=O)O 5.1
COc1ccc(CCN(C)CCC[C@@](C#N)(c2cc(OC)c(OC)c(OC)c2)C(C)C)cc1OC 4.22 [at 103.2 µM]
C=C1CC[C@@H](O)C/C1=C/C=C1\CCC[C@]2(C)[C@@H]1CC[C@H]2[C@@H](C)CC[C@H](O)C(C)(C)O 6.63
CCCCCCCCCCCC[C@H](O)C(=O)O 5.23
CCCCC[C@@H](O)/C=C/[C@H]1[C@@H]2C/C(=C/CCCC(=O)O)C[C@@H]2C[C@@H]1O 4.8
CCCCCCCCCCCCCCC[C@H](O)[C@@H](CO)NC(C)=O 4.64
CCCCC[C@@H](O)/C=C/[C@H]1[C@H](CCCCCCC(=O)O)C(=O)C[C@@H]1O 4.03
COc1c(O)c2c(=O)cc(OC)c3c4c(OC)cc(=O)c5c(O)c(OC)c(C[C@H](C)OC(=O)c6ccccc6)c(c(c1C[C@H](C)OC(=O)Oc1ccc(O)cc1)c23)c54 6.48 [at 6.3 µM]
CCCCC(C)(O)C/C=C/[C@H]1[C@H](CCCCCCC(=O)O)C(=O)C[C@@H]1O (stereo not given in full) 3.98
C[S@](=O)c1ccc(-c2nc(-c3ccc(F)cc3)c(-c3ccncc3)[nH]2)cc1 8.78 [at 132.5 µM]
C=C1O[C@](CO)(n2cnc3c(N)ncnc32)[C@@H](O)[C@H]1O 10.1 [at 179 µM]
O=C(O)CCC/C=C\C[C@@H]1C(=O)C[C@H](O)[C@H]1/C=C/[C@H](O)CCc1ccccc1 4.52
O=C(O)c1ccc(-c2c3nc(c(-c4ccc(C(=O)O)cc4)c4ccc([n-]4)c(-c4ccc(C(=O)O)cc4)c4nc(c(-c5ccc(C(=O)O)cc5)c5ccc2[n-]5)C=C4)C=C3)cc1.[Mn+3] 4.93 [at 57 µM]
CCOC(=O)C1=C(C)NC(=S)N[C@H]1c1cccc(O)c1 3.63 [at 171 µM]
CCCCCCCCCCCCCC[C@H](F)C(=O)O 6.01
